In PubChem BioAssay AID602358 (National Center for Advancing Translational Sciences (NCATS), 2012):
Records with an inconclusive call do not appear. Calls of active or inactive are those of the source. Calls come from the whole dose curve; as a rule, active = well fitted inhibition curve with a large enough effect; inconclusive = small, poorly fitted or top-dose-only effect; inactive = flat fitted curve, though single readings scatter.

These compounds were tested against Luciferin 4-monooxygenase (Photinus pyralis) (UniProt P08659) (assay: FLuc inhibitory activity for the follow-up compounds in a biochemical assay with Km concentrations of substrate and 500microM CoASH). Settings: purified FLuc, Km substrates + 500 uM CoASH, luminescence; series mostly up to 57.5 µM.
Summary of the method: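 Purified P. pyralis luciferase (10 nM) in 50mM Tris acetate pH 7.5, 10mM Mg acetate, with 10uM D-luciferin, 10uM ATP and 500 uM CoASH; 12-point qHTS titration, ~60uM to 0.3nM final. Luminescence read by CCD imager.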

Chain of Luciferin 4-monooxygenase (Photinus pyralis) (P08659 whole entry, looked up): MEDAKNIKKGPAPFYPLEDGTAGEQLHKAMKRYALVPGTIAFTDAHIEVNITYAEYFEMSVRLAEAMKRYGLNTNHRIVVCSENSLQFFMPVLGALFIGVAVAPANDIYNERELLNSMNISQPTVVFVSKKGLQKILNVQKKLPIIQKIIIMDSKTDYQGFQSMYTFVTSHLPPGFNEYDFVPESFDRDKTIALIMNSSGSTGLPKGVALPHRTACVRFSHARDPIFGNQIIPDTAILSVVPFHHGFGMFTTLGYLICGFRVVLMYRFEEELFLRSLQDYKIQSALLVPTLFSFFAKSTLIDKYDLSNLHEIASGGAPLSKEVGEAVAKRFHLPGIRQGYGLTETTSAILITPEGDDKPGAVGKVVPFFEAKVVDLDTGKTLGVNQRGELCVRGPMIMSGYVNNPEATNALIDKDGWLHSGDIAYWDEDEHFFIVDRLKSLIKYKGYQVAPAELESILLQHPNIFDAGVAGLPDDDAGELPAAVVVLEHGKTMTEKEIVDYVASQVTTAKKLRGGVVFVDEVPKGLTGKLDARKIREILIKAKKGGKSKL

Potency, active:
CC(C)CC(=O)Nc1cccc(C(=O)Nc2ccccc2C(=O)O)c1 13 µM
Oc1ccc(-c2nc3ccccc3s2)c(O)c1 1.83 µM
O=C(Cc1ccccc1)Nc1ccc(C(=O)Nc2ccccc2C(=O)O)cc1 9.19 µM
COc1ccc(-c2cccc(C(=O)Nc3cccc(C(=O)O)c3)c2)cc1 13 µM
Cc1c(NC(=O)c2cc(-n3cnnc3)ccc2Cl)cccc1-c1nc2ccccc2s1 0.231 µM
